# Results published in PubChem BioAssay (NCATS).
# “And” between values parts separate entries of the source, which are not always exact repeats. Identical values can stand only once. A number with no mark means an inactive call. Inconclusive results are not listed. The list shows a part of the results. Entries that show only a call come without a potency. The source made the active and inactive calls. Unless noted, the call rests on the fitted dose curve; in most records, active means well fitted curve in the direction sought with a large enough effect; inconclusive means small, poorly fitted or top-dose-only effect, or another doubt; inactive means no such curve, though single readings can be large; an effect the other way counts as inactive or inconclusive.
# Legend:
# [1] = molecular target: Cytochrome P450 3A4 (Homo sapiens) (UniProt P08684); assay: qHTS Assay for Activators of Cytochrome P450 3A4 (AID 885); details: recombinant CYP3A4, Luciferin-PPXE luminescence, 60 min; series mostly up to 11.4 µM; further: nearly all actives have a fitted effect of over 65% in size
# Chain of Cytochrome P450 3A4 (Homo sapiens) (P08684 whole entry, looked up): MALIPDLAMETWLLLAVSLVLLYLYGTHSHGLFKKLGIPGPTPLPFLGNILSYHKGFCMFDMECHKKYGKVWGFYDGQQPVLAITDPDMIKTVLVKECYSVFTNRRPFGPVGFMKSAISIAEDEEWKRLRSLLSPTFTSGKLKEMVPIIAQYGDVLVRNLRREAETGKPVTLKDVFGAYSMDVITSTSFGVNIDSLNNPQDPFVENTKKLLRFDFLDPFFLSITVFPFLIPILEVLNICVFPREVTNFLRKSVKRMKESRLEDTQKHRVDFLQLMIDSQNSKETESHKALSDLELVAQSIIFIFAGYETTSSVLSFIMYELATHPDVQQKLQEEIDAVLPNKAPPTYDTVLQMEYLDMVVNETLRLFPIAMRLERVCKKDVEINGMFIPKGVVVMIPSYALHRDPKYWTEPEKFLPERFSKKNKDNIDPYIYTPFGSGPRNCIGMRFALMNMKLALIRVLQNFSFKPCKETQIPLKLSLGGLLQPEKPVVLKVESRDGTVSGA
# In short: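 Human CYP3A4 dealkylates Luciferin-PPXE to luciferin, which luciferase detection converts to light. Substrate was at its KM (25uM), buffer 200mM KPO4, reaction 60 min at RT.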
# [2] = molecular target: Peroxisome proliferator-activated receptor gamma (Homo sapiens) (UniProt P37231); assay: qHTS assay for small molecule antagonists of peroxisome proliferator-activated receptor gamma signaling (AID 588537; active means well fitted inhibition curve with a large enough effect in the signal ratio, with a control signal flat, not every such curve was filed as active; the % refers to the signal ratio; further: potency means the concentration at half of the fitted maximal effect;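 on activity, negative = inhibition: reporter cells co-stimulated with 50 nM rosiglitazone agonist during compound treatment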); details: HEK293 PPARg-UAS-bla, beta-lactamase ratio, antagonist mode; series mostly up to 76.8 µM
# Chain of Peroxisome proliferator-activated receptor gamma (Homo sapiens) (P37231 whole entry, looked up): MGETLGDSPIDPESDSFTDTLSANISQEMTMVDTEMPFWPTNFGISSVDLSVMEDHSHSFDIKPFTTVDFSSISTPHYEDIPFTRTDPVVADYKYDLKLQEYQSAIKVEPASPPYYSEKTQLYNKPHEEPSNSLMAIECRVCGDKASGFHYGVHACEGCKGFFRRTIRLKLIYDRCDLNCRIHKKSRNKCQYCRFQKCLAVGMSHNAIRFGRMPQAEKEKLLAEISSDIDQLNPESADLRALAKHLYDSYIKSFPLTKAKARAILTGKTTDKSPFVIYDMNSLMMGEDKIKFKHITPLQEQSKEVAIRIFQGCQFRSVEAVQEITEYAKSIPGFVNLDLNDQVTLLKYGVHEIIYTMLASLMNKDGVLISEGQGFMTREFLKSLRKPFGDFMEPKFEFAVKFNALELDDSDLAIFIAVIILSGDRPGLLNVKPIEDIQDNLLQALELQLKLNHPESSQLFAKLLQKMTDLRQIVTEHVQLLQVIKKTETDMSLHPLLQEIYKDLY
# In short: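 Compounds are tested as concentration series for inhibition of rosiglitazone-driven (50 nM) reporter expression in GeneBLAzer PPAR-gamma-UAS-bla HEK293 cells. After 16 h at 37 C, CCF4 substrate is added for 2 h at room temperature and blue/green fluorescence is measured.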
# [3] = qHTS assay to identify small molecules that stimulate interleukin-8 (IL-8) secretion (AID 651758; active means well fitted activation curve with a large enough effect in the signal ratio; the % refers to the signal ratio; further: potency means the concentration at half of the fitted maximal effect); details: HTRF ratio (665/615); series mostly up to 92.2 µM
# In short: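 Quantitative HTS in THP-1 monocytic cells at 2000 cells per well, with 16 hrs compound incubation at 37 C. IL-8 in the medium was then quantified by HTRF immunoassay, read after 1-3 hrs at room temperature.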
# [4] = molecular target: Androgen receptor (Homo sapiens) (UniProt P10275); assay: qHTS assay for small molecule agonists of androgen receptor signaling (AID 588515; active means well fitted curve in the direction sought with a large enough effect in the signal ratio, with a control signal flat; the % refers to the signal ratio); details: AR-UAS-bla HEK293, beta-lactamase ratio, agonist 16 h; hits give high values
# In short: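 Stimulation of an AR-responsive β-lactamase reporter in GripTite HEK293 cells was measured after 16 h compound exposure at 37 °C, via CCF4 fluorescence after 2 h RT. EC50 from Hill fits, normalized to R1881 at 30 nM.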
# [5] = Counterscreen for APE1 Inhibitors: Fluorescent Dye Displacement Assay (AID 2564); details: DNA fluorescent dye displacement counterscreen, fluorescence; series mostly up to 28.5 µM;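 further: loss of thiazole orange fluorescence as the dye is displaced from duplex DNA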
# In short: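 Reaction mixture of 250 nM Thiazole Orange and 50 nM double-stranded abasic-site DNA was dispensed, compounds were pin-transferred, and fluorescence was read at endpoint (480 nm ex, 540 nm em). Reduced fluorescence indicated dye displacement by DNA binding.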
# [6] = molecular target: Endonuclease 4 (Escherichia coli (strain K12)) (UniProt P0A6C1); assay: Counterscreen for APE1 Inhibitors: qHTS Assay for Inhibitors of Endonuclease IV (AID 2565); details: E. coli Endo IV, fluorogenic AP-site DNA cleavage; series mostly up to 27.1 µM
# In short: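 Enzyme (2 nM) + compound, 15 min RT; add 50 nM TAMRA/BHQ-2 THF-site dsDNA; kinetic read ex525/em598, 3 reads/60 s; activity = read 3 − read 1. Buffer Tris pH 7.5, 50 mM NaCl, 2 mM MgCl2, DTT, Tween-20.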
# [7] = molecular target: DNA repair nuclease/redox regulator APEX1 (Homo sapiens) (UniProt P27695); assay: qHTS FP-Based Assay for Inhibitors of the Human Apurinic/apyrimidinic Endonuclease 1 (APE1) (AID 2573); details: APE1 binding to TAMRA-labelled double-stranded DNA, fluorescence polarization displacement; series mostly up to 28.5 µM; further: potency means the concentration at half of the fitted maximal effect
# Chain of DNA repair nuclease/redox regulator APEX1 (Homo sapiens) (P27695 whole entry, looked up): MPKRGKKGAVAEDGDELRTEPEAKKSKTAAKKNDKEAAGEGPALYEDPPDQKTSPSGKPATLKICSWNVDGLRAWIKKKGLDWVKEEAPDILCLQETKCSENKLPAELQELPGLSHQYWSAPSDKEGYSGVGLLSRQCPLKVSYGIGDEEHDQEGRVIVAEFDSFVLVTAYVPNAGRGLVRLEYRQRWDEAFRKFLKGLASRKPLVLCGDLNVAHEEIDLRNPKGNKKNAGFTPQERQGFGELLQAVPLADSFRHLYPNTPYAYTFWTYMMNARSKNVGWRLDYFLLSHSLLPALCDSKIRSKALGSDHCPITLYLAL
# [8] = tested on: CP192; assay: qHTS profiling for inhibitors of Plasmodium falciparum proliferation (AID 504749); further: nearly all actives have a fitted effect of over 60% in size; details: P. falciparum in erythrocytes, SYBR Green DNA, 72 h; series mostly up to 28.7 µM
# In short: (§1)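 Quantitative HTS: compounds pinned into medium, infected erythrocytes added (0.3% parasitemia, 2.5% hematocrit), 72 h culture at 37 C under 5% CO2. Saponin/Triton lysis with SYBR Green I, overnight RT, then fluorescence read.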
# [9] = tested on: CP203; assay: as above; details: P. falciparum in erythrocytes, SYBR Green DNA, 72 h; series mostly up to 28.7 µM
# In short: as §1
# [10] = tested on: DFO2036; assay: as above; details: P. falciparum in erythrocytes, SYBR Green DNA, 72 h; series mostly up to 28.7 µM
# In short: as §1
# [11] = tested on: PC49; assay: as above; details: P. falciparum in erythrocytes, SYBR Green DNA, 72 h; series mostly up to 28.7 µM
# In short: as §1
# [12] = molecular target: Ubiquitin carboxyl-terminal hydrolase 1 (Homo sapiens) (UniProt O94782); assay: Inhibitors of USP1/UAF1: Pilot qHTS (AID 504865); details: purified USP1/UAF1, Ub-rhodamine cleavage fluorescence; series mostly up to 114 µM;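 further: rhodamine fluorescence freed from ubiquitin-rhodamine substrate followed over time; top concentration of the series differs between compounds; nearly all actives have a fitted effect of over 35% in size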
# Chain of Ubiquitin carboxyl-terminal hydrolase 1 (Homo sapiens) (O94782 whole entry, looked up): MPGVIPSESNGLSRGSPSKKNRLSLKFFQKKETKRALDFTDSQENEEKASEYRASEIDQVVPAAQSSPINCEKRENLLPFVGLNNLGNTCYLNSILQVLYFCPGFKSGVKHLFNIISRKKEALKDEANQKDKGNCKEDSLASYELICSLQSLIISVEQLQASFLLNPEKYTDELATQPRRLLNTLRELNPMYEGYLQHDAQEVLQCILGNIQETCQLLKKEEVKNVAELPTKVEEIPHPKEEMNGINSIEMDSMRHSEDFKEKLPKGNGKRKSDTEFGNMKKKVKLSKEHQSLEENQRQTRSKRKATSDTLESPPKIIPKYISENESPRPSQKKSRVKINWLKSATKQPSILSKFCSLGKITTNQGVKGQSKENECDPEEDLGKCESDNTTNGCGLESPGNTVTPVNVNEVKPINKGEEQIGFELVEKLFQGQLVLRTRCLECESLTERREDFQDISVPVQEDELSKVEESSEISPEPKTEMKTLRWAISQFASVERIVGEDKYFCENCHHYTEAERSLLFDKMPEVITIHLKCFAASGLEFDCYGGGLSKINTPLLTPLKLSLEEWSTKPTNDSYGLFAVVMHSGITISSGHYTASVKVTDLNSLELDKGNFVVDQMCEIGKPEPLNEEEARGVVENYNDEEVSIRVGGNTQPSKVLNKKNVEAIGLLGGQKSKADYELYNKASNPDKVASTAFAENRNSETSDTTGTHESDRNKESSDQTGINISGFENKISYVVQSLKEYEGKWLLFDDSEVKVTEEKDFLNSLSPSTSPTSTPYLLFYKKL
# In short: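 Kinetic fluorescence assay: 1nM USP1/UAF1, 15 min compound preincubation, then 150nM Ub-Rho; 480/540 nm.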
# [13] = molecular target: Cytochrome P450 1A2 (Homo sapiens) (UniProt P05177); assay: p450-cyp1a2 (AID 410; calls by dose curve; further: potency means the concentration at half of the fitted maximal effect); details: recombinant CYP1A2, luciferin-ME demethylation, luminescence; series mostly up to 11.4 µM
# Chain of Cytochrome P450 1A2 (Homo sapiens) (P05177 whole entry, looked up): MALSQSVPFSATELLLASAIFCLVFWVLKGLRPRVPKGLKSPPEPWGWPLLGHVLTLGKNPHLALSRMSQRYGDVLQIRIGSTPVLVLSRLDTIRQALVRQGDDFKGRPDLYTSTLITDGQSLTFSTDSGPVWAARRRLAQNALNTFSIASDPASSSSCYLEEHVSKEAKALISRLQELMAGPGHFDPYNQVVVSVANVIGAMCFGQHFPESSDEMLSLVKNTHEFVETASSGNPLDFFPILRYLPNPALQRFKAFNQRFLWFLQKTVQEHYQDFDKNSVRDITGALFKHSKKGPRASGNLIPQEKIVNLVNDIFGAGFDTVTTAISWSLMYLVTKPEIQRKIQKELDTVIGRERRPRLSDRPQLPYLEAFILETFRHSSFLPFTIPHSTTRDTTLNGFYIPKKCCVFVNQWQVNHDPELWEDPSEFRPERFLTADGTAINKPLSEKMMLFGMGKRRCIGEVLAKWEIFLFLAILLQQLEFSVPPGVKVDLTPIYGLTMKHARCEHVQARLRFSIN
# In short: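 Luminescent demethylation readout: Luciferin-ME (100uM, equal to Km) turned over by 20nM CYP1A2 for 60 min at room temperature after NADPH regeneration addition, following 10 min compound preincubation. Normalization used 57 uM furafylline as full inhibition.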
# [14] = molecular target: Glucocorticoid receptor (Homo sapiens) (UniProt P04150); assay: GR-GFP Redistribution (AID 450;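 active means compounds whose dose series gives a full or clear partial fitted curve of increased nuclear translocation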; further: potency means the concentration at half of the fitted maximal effect); details: U2OS GR-GFP nuclear translocation, laser cytometry, 2 h
# Chain of Glucocorticoid receptor (Homo sapiens) (P04150 whole entry, looked up, the tested form may be a part): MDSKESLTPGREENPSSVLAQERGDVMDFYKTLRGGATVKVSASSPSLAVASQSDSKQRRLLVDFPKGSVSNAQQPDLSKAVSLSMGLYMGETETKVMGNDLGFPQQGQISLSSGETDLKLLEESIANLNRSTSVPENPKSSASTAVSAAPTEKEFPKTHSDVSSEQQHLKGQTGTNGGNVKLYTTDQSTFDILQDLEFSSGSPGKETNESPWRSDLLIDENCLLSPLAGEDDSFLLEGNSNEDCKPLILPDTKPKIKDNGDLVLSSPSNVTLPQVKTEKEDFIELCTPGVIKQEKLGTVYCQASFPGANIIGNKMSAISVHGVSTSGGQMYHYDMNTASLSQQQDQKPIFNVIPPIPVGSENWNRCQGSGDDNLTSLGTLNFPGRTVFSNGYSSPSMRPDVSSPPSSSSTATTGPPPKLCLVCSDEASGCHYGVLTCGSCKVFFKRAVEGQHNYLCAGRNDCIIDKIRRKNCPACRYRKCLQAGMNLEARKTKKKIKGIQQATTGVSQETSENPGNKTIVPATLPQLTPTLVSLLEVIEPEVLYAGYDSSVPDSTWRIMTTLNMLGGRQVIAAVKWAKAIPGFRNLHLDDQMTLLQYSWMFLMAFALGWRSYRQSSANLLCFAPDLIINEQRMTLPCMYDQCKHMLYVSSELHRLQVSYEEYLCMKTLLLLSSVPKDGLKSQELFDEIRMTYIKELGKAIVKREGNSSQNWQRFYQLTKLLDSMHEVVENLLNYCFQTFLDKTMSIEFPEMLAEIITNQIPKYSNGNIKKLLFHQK
# [15] = molecular target: Glucocorticoid receptor (Homo sapiens) (UniProt P04150); assay: GR-EFC Redistribution (AID 451; calls by dose curve; further: potency means the concentration at half of the fitted maximal effect); details: CHO-K1 GR-EFC translocation, beta-gal luminescence, 2 h
# In short: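 CHO-K1 cells stably expressing nuclear-localized β-gal enzyme acceptor and GR fused C-terminally to the enzyme donor fragment; ligand-driven nuclear translocation restores β-gal by complementation. Compounds titrated up to 46 uM final, 2 h at 37 °C; luminescence read.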
# [16] = molecular target: Lysosomal acid glucosylceramidase (Homo sapiens) (UniProt P04062); assay: Glucocerebrosidase-p2 (AID 348; in the data active means potency below about 10 µM; further: potency means the concentration at half of the fitted maximal effect); details: purified GBA, blue fluorogenic substrate, 40 min
# Chain of Lysosomal acid glucosylceramidase (Homo sapiens) (P04062 whole entry, looked up): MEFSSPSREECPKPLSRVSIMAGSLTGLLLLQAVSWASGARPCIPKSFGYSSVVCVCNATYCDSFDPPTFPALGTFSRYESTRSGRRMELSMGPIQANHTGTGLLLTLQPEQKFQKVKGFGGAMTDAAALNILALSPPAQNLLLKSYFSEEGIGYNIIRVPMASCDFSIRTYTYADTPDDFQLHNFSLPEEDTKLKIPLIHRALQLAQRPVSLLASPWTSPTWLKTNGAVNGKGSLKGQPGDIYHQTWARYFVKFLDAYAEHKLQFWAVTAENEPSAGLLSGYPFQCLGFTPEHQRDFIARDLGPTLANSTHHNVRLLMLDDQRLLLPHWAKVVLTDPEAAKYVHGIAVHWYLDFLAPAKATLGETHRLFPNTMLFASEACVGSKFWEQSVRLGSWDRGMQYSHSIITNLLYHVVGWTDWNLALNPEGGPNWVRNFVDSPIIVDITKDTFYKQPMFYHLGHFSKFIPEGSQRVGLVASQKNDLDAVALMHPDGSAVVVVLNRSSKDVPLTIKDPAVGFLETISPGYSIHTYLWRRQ
# In short: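 Normal human glucocerebrosidase (0.2 nM) with blue fluorogenic substrate (80 uM final) in citrate/phosphate pH 5.9 with 10mM sodium taurocholate, 0.01% tween-20; 40 min RT, NaOH/glycine stop; fluorescence Ex 365/Em 440; AC50 from a titration from 0.6 nM upwards.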
# [17] = NFAT Signaling Pathway (AID 444; active means well fitted curve in either direction with a large enough effect, not every such curve was filed as active;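 further: carbachol stimulus at about its EC50 of 1 µM final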); details: Jurkat NFAT-bla M1, carbachol, beta-lactamase ratio, 5 h; at 7.69 µM (top of the series) unless noted
# In short: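 Jurkat cells carrying an NFAT-driven β-lactamase reporter and co-transfected muscarinic M1 receptor were treated with compound plus carbachol (1 uM final, an EC50 level) for 5 h at 37 °C. CCF4 loading followed for 1 h at RT; 460/530 nm ratio gave %activity.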
# [18] = molecular target: 3',5'-cyclic-AMP phosphodiesterase 4B (Homo sapiens) (UniProt Q07343); assay: qHTS Assay for Inhibitors of PDE-IV (AID 607; active means well fitted activation curve with a large enough effect in the main read-out, with a control signal flat, not every such curve was filed as active); details: HEK293 ACTOne CNG channel cells, membrane potential fluorescence; series mostly up to 22.9 µM
# Chain of 3',5'-cyclic-AMP phosphodiesterase 4B (Homo sapiens) (Q07343 whole entry, looked up): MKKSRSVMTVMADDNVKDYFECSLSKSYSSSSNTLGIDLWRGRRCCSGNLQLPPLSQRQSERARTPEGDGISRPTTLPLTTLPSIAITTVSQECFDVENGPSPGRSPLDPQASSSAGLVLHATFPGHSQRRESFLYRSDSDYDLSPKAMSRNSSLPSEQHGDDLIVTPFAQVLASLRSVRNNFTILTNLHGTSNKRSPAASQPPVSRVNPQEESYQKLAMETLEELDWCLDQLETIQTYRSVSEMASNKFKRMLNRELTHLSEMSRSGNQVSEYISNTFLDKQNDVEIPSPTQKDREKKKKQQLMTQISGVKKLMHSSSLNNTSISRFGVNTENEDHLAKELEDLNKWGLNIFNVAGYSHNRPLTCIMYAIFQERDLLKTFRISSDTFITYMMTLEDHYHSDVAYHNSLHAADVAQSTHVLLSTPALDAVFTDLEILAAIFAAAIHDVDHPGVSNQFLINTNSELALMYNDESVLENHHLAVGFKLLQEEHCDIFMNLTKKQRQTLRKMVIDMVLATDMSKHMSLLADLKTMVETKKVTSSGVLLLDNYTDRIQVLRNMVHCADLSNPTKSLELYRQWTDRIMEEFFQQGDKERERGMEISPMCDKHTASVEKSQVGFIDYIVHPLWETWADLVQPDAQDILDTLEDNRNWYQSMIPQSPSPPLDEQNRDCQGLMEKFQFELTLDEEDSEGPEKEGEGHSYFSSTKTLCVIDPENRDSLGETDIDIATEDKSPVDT
# In short: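 HEK293 ACTOne cells with CNG channel (1000/well), endogenous PDE4; membrane potential dye, compounds up to 22.9 uM final. Fluorescence Ex 535/Em 590; RO 20-1724 (100 uM final) as reference.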
# [19] = qHTS Assay for Inhibitors of Fructose-1,6-bisphosphate Aldolase from Giardia Lamblia: Coupling assay counterscreen confirmation (AID 2795); details: GAPDH coupling enzyme counterscreen, biochemical; series mostly up to 57.5 µM; further: nearly all actives have a fitted effect of over 55% in size
# In short: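 Compounds at up to 57.5 uM final tested against the coupling enzymes and resorufin-type fluorescent detection only, aldolase omitted. Ex 525 nm/em 598 nm read after 10 min enzyme-compound and 20 min substrate incubations, room temperature.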
# [20] = qHTS profiling for inhibitors of Plasmodium falciparum proliferation (AID 504749); further: nearly all actives have a fitted effect of over 60% in size; details: P. falciparum in erythrocytes, SYBR Green DNA, 72 h, at 28.7 µM (top of the series)
# In short: as §1
structure (smiles),measurement,setting,value
CCCCCCCC/C=C\CCCCCCCC(=O)N(CCO)CCO,Potency,[1],inactive
OC1CCCCC1,Potency,[2],inactive
same,Potency,[3],inactive
O=[N+]([O-])c1cc(N(CCO)CCO)ccc1NCCO,activation,[4],15% and 1.64%
Cc1ccc(-c2nc(SCC(=O)Nc3ccccc3OC(F)F)c3c(C)c(C(=O)O)sc3n2)cc1,outcome,[5],inactive
same,outcome,[6],inactive
same,Potency,[7],11.2 µM (active)
CC/C=C/C/C=C/C/C=C/CCCCCCCC(=O)OCC,Potency,[1],inactive
N/C(=N\OC(=O)Nc1ccccc1)c1ccno1,outcome,[5],inactive
same,outcome,[6],inactive
same,Potency,[7],inactive
C=C1CC[C@H](O)C/C1=C/C=C1\CCC[C@]2(C)[C@@H]([C@H](C)CCCC(C)C)CC[C@@H]12,Potency,[1],inactive
same,Potency,[8],inactive
same,Potency,[9],inactive
same,Potency,[10],inactive
same,Potency,[11],inactive
Cc1cc(-c2ccc(N=Nc3cc(S(=O)(=O)O)c4ccccc4c3N)c(C)c2)ccc1N=Nc1cc(S(=O)(=O)O)c2ccccc2c1N,Potency,[1],inactive
O=c1nc2s/c(=C\c3ccco3)c(=O)n2nc1Cc1ccccc1,outcome,[5],inactive
same,outcome,[6],inactive
same,Potency,[7],inactive
CC1=C(/C=C/C(C)=C/C=C/C(C)=C/C=O)C(C)(C)CCC1,Potency,[1],inactive
same,Potency,[3],0.422 µM (active)
Cc1cc(C)c2nc(-c3ccco3)cc(C(=O)O)c2c1,outcome,[5],inactive
same,outcome,[6],inactive
same,Potency,[7],inactive
Cc1ccc(Cc2cnc(N)s2)o1,outcome,[5],inactive
same,outcome,[6],inactive
Oc1cc2c(cc1O)[C@H]1c3ccc(O)c(O)c3OC[C@@]1(O)C2,Potency,[1],inactive
same,Potency,[12],inactive
CN(C)c1ccc(C(=N)c2ccc(N(C)C)cc2)cc1,Potency,[2],14.1 µM (active)
same,Potency,[3],66.8 µM (active)
CC[C@@H](CO)Nc1nc(NCc2ccccc2)c2ncn(C(C)C)c2n1,Potency,[13],12.6 µM (active)
same,Potency,[14],> 46 µM
same,Potency,[15],> 46 µM
same,Potency,[12],inactive
N#Cc1ccccc1CN1C(=O)S/C(=C/c2cccn2-c2cccc(C(=O)O)c2)C1=O,Potency,[7],inactive
CC(C)(C)C(=O)OCc1nc(-c2ccc(O)c(O)c2)cs1,Potency,[7],inactive
CN(C)Cc1ccccc1-c1ccc2ncnc(NC3CCNCC3)c2c1,Potency,[16],> 11.4 µM
same,Potency,[13],inactive
same,"activity change, negative = inhibition",[17],-12.2%
same,Potency,[14],> 46 µM
same,Potency,[15],> 46 µM
same,Potency,[18],inactive
same,Potency,[12],inactive
CC(C)(c1ccccc1)c1ccc(OCCN2CCCC2)cc1,outcome,[19],inactive
Fc1cccc(CSc2ncnc3c2ncn3[C@H]2CCCS2)c1,Potency,[16],> 11.4 µM
same,Potency,[13],0.501 µM (active)
same,"activity change, negative = inhibition",[17],-2.58%
same,Potency,[14],> 46 µM
same,Potency,[15],> 9.22 µM
same,Potency,[18],inactive
O=C(N/N=C/c1ccccn1)c1cccnc1,outcome,[19],inactive
NS(=O)(=O)c1cc2c(cc1Cl)N[C@H](Cc1ccccc1)NS2(=O)=O,Potency,[16],> 11.4 µM
same,Potency,[13],3.16 µM (active)
same,"activity change, negative = inhibition",[17],23.7%
same,Potency,[14],> 46 µM
same,Potency,[15],> 9.22 µM
same,Potency,[18],inactive
same,Potency,[12],inactive
same,"activity, negative = inhibition",[20]; parasite line A,6.22%
same,"activity, negative = inhibition",[20]; parasite line B,-2.36%
same,Potency,[8],inactive
same,Potency,[9],inactive
same,Potency,[10],inactive
same,Potency,[11],inactive
